Data reported in ChEMBL document CHEMBL3988442, “University of Dundee, Small-Polar-MMV Screening Library” (2021).
In all, about 48,000 compounds went through this assay and about 13,000 (27%) showed an effect of 50% or more. This is one part of the list.

system: Wolbachia pipientis; test: Anti-Wolbachia Cell-Based Screen; format: functional; design: scale not given: in the data most compounds retested in dose-response had high values; settings: 5 µM

| SMILES | Percent Effect |
| --- | --- |
| c1ccc(CCN2CCOC(CNc3cccnn3)C2)nc1 (stereo not given) | 95.59% |
| O=C(O)C(F)(F)F.O=C(c1cocn1)N1CCC2(CC1)CC(Oc1ccccn1)CO2 (stereo not given) | 3.532% |
| CSCc1cccc(S(=O)(=O)NCCCO)c1 | -5.091% |
| COc1cccc(CN(C)Cc2ccc(C#N)cc2)c1OC | -1.171% |
| COCC(=O)N1CCC(C(=O)N(C)C(C)c2ccon2)CC1 (stereo not given) | 2.013% |
| COCC(=O)N1Cc2nc3c(C)c(-c4cccs4)nn3c(O)c2C1 | 99.09% |
| CCc1nc(CNC(=O)c2ccc(C(C)N3CCCCC3)o2)cc(=O)[nH]1 (stereo not given) | -0.08952% |
| COCC(=O)NC(Cc1cc(N(C)C)nc(C2CC2)n1)c1ccccc1 (stereo not given) | 113.9% |
| Cc1cnc(NC(=O)c2ccc(C3CCCN3CC(C)C)s2)s1 (stereo not given) | -4.424% |
| Cc1ccccc1NC(=O)N1CC[C@@H]2CN(CC(C)C)S(=O)(=O)[C@@H]2CC1 | -60.79% |
| CCS(=O)(=O)N1C[C@H]2CCC[C@@]2(COc2ccccn2)C1.O=C(O)C(F)(F)F | 18.76% |
| CCN(CC)[C@@H]1CN(C(=O)c2ccnnc2)[C@@H]2CCCO[C@H]12.O=C(O)C(F)(F)F | -6.627% |
| N#CCC(=O)NCc1nnc2n1CCN(Cc1cccs1)C2 | 6.584% |
| Cc1nnc2n1CCN(Cc1nc3ccccc3o1)C2 | 13.24% |
| CCNc1cc2c(nn1)CCN(C(=O)c1cc3nc(C)ccc3o1)C2 | 0.3764% |
| CSc1cc2c(cc1NC(=O)NCCn1ccnc1)OCCO2 | 8.638% |
| O=C(c1cc(Br)c[nH]1)N1CCN(Cc2ccco2)CC1 | -4.103% |
| CCc1cc(O)n2nc(C3CCN(C(=O)c4cccnc4)CC3)cc2n1 | 97.39% |
| CC(=O)N1CCCC1C(=O)NCCOc1cc(C)cc(C)c1 (stereo not given) | 2.584% |
| c1ccc(CCCN2CCCC2Cn2cncn2)cc1 (stereo not given) | 145.7% |
| Cl.c1cc(CNCc2cccc3c2OCCCO3)cc(Cn2cncn2)c1 | 92.05% |
| COc1ccccc1CN1CC[C@H]2C[C@H](C(=O)N3CCCC3)O[C@H]2C1.O=C(O)C(F)(F)F | -2.148% |

| SMILES | Percent Effect |
| --- | --- |
| Fc1ccc(-c2nnc(CNC3CCc4ncnn4C3)o2)cc1 (stereo not given) | -10.58% |
| CN(C)C(=O)c1cn[nH]c1C1CCCN1Cc1c[nH]cn1 (stereo not given) | 119.4% |
| COCC(=O)N1CCN(Cc2cc(-c3ccncc3)nn2C)CC1 | 92.41% |
| O=C(O)C(F)(F)F.O=C(O)C(F)(F)F.c1ccc(NCc2cn3c(n2)CN(Cc2cccs2)CC3)nc1 | 4.417% |
| c1ccc(COCCN2CCc3[nH]cnc3C2c2ccco2)cc1 (stereo not given) | -0.996% |
| c1ccc(CCCN2CCN(c3ccc4nncn4n3)CC2)cc1 | 101.5% |
| NS(=O)(=O)CCN1CCOC(c2ccsc2)C1 (stereo not given) | -9.667% |
| Cn1ncc2c(=O)[nH]c(CN(Cc3ccco3)C3CC3)nc21 | 87.32% |
| CCN(CC)CC1CN(Cc2nccs2)Cc2nccn2C1.O=C(O)C(F)(F)F.O=C(O)C(F)(F)F (stereo not given) | -6.3% |
| O=C(O)[C@@H]1CN(Cc2cnc(C3CCCCC3)nc2)C[C@H]1C1CC1 | 0.2506% |
| CC1CCN(C(=O)CSCc2noc(C(C)C)n2)CC1 | -0.6667% |
| O=C1CCNc2ncc(-c3cccc(Cl)c3)cc2CN1C1CC1 | 104.4% |
| O=C1CC(NS(=O)(=O)c2ccc(Br)cc2)CN1 (stereo not given) | 151.1% |
| CC(C)n1cnc(C2CN(C)c3ccc(C(=O)NC4CCCC4)cc32)n1 (stereo not given) | -4.903% |
| Cc1nc2cc(O)nn2c(C)c1CCC(=O)N(C)Cc1ccccc1 | 86.37% |
| COc1ccc2[nH]cc(C3CCN(CCC(N)=O)CC3)c2c1 | -13.9% |
| COc1cccc(C(=O)N2CCCCC2CNC(N)=O)c1 (stereo not given) | 4.596% |
| CC(=O)N1CCCC2(CCN(Cc3ccc(Cl)c(C(F)(F)F)c3)C2)C1 (stereo not given) | 13.59% |
| CCCS(=O)(=O)N1CCc2nc(N3CCOCC3)nc(N(C)C)c2C1 | 5.75% |
| O=C(NC1CCS(=O)(=O)c2ccccc21)c1sccc1C1CC1 (stereo not given) | -7.789% |
| Cc1ccc(-c2nc(CN3CCc4c(ncn4C)C3)cs2)o1 | 0.8085% |
| Cc1cc(C)c(CNC(=O)N2CCCC2c2cc(C)on2)c(=O)[nH]1 (stereo not given) | 104.6% |

| SMILES | Percent Effect |
| --- | --- |
| CN1CCO[C@@H]2CN(S(=O)(=O)c3ccccc3F)CC[C@@H]2C1.O=C(O)C(F)(F)F | -5.27% |
| CS(=O)(=O)c1ccc(-c2c[nH]c([C@@H]3COCCN3)n2)cc1 | 22.57% |
| COCCC1(CO)CCCN(C(=O)c2cccnc2OC)C1 (stereo not given) | -0.7359% |
| CS(=O)(=O)c1nccn1Cc1ccc(OC(F)F)cc1 | -0.8084% |
| c1ccc(SCCN2CCN(CCn3cncn3)CC2)cc1 | 8.727% |
| COCCNS(=O)(=O)c1ccc2c(c1)CCN(C(=O)c1cncn1C)C2 | -12.86% |
| CCN(CC)C(=O)Cn1cc(C(=O)NCCCc2scnc2C)nn1 | 7.072% |
| O=C(NCC1(CO)CC1)c1nnn(-c2ccc(F)cc2)c1C1CC1 | -10.21% |
| Cc1noc(C)c1CN1C[C@@H](NC(=O)N(C)C)[C@H](C(C)C)C1 | -17.12% |
| Cc1ncsc1CN1C[C@H](OCC(C)C)[C@H]2OCCC[C@H]21.O=C(O)C(F)(F)F | -14.06% |
| CCN(Cc1ccoc1)C(C(N)=O)c1cccc(Br)c1 (stereo not given) | 12.55% |
| NC(=O)C1CN(C(=O)Nc2ccccc2SC2CCCC2)CCO1 (stereo not given) | 100% |
| CN(C)C(CNS(=O)(=O)c1cnn(C)c1)c1cccc(F)c1 (stereo not given) | 6.578% |
| CSCCCNC(=O)Nc1cccc(-c2nccn2C)c1 | 3.955% |
| CNC(=O)Cc1cc2nccc(-c3c(OC)cccc3OC)n2n1 | 105.1% |
| COc1cnc(N2CCN(C)CC2)nc1-c1ccnn1C | -15.65% |
| CC(OCC(F)(F)F)C(=O)NCCN(C)C (stereo not given) | -5.396% |
| O=C(c1ccc(C(F)(F)F)nc1)N1CCCC(n2cncn2)C1 (stereo not given) | -5.926% |
| COc1cc(Cl)ccc1C(=O)NCC(=O)Nc1nccs1 | -9.549% |
| Cc1ccnc(Cn2cc(-c3cccc(C(C)N(C)C)c3)nn2)c1 (stereo not given) | 12.93% |
| Cc1noc([C@]23COC[C@H]2CN(S(C)(=O)=O)C3)n1 | 1.796% |
